Source: PubChem BioAssay (NCI)
The panel holds about 83,000 compounds, 20% with a hit somewhere; the sample as a whole holds those more often.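 Cell lines were cultured in 96-well plates, exposed to a single compound concentration, and assessed for percent growth 48 hours later.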 Activity calls are given as the source filed them. The calls were made as follows: active = growth percent below 10; inactive = the rest.

Columns and labels:
Assay in all cases: NCI-60 one-dose screen, 48 h (100 = growth as untreated, 0 = no growth, -100 = all killed)
MOLT-4 leukemia = conditions: 10 µM
SR leukemia = conditions: 10 µM
RPMI-8226 leukemia = conditions: 10 µM
OVCAR-4 ovarian = conditions: 10 µM
SK-OV-3 ovarian = conditions: 10 µM
IGROV1 ovarian = conditions: 10 µM
OVCAR-3 ovarian = conditions: 10 µM
HS 578T breast = conditions: 10 µM
NCI/ADR-RES ovarian = conditions: 10 µM
T-47D breast = conditions: 10 µM
BT-549 breast = conditions: 10 µM
MDA-MB-435 melanoma = conditions: 10 µM
SW-620 colon = conditions: 10 µM
MCF7 breast = conditions: 10 µM unless noted
HCT-116 colon = conditions: 10 µM
HCC-2998 colon = conditions: 10 µM
KM12 colon = conditions: 10 µM
OVCAR-8 ovarian = conditions: 10 µM
OVCAR-5 ovarian = conditions: 10 µM

Measured: growth

COC(=O)C1C(O)C(C)C(O)C(C)/C=C\C=C(C)C(=O)Nc2c(C)c(OC(C)=O)c3c(c2O)C(=O)C(C)=C2OCOC(=C23)C(C)=CC(C)(O)C(O)C(C)C1O (stereo not given)
inactive: MOLT-4 leukemia 51.9% | SR leukemia 49.3% | RPMI-8226 leukemia 95.3% | OVCAR-4 ovarian 79.4% | SK-OV-3 ovarian 108% | IGROV1 ovarian 58.7% | OVCAR-3 ovarian 105% | HS 578T breast 81.7% | NCI/ADR-RES ovarian 105% | T-47D breast 100% | BT-549 breast 121% | MDA-MB-435 melanoma 100% | SW-620 colon 94.2% | MCF7 breast 93.6% | HCT-116 colon 99.9% | HCC-2998 colon 91.6% | KM12 colon 102%

O=C(CCl)Nc1ccc(Cl)cc1
active: OVCAR-3 ovarian 0.0428%
inactive: MOLT-4 leukemia 32.8% | SR leukemia 29.6% | RPMI-8226 leukemia 60.4% | OVCAR-8 ovarian 53.3% | SK-OV-3 ovarian 85.8% | NCI/ADR-RES ovarian 68.3% | T-47D breast 56% | MDA-MB-435 melanoma 48.5% | SW-620 colon 39.7% | MCF7 breast 16.9% | HCT-116 colon 18.9% | HCC-2998 colon 98.3% | KM12 colon 67.8%

ClCc1ccc2ccccc2n1
inactive: MOLT-4 leukemia 81.3% | SR leukemia 88.2% | RPMI-8226 leukemia 98.6% | OVCAR-8 ovarian 101% | SK-OV-3 ovarian 113% | OVCAR-3 ovarian 99% | HS 578T breast 97.4% | NCI/ADR-RES ovarian 98.4% | T-47D breast 87% | BT-549 breast 102% | MDA-MB-435 melanoma 93.9% | SW-620 colon 114% | MCF7 breast 103% | HCT-116 colon 91.1% | HCC-2998 colon 105% | KM12 colon 103%

O=[N+]([O-])c1cc[n+]([O-])c2ccccc12
active: MOLT-4 leukemia 3.5% | RPMI-8226 leukemia -7.21% | OVCAR-8 ovarian -31.1% | OVCAR-5 ovarian -13.7% | OVCAR-4 ovarian -99.6% | SK-OV-3 ovarian -18.4% | IGROV1 ovarian -24.3% | OVCAR-3 ovarian 4.56% | NCI/ADR-RES ovarian -55.1% | T-47D breast -20.5% | BT-549 breast -65.9% | MDA-MB-435 melanoma -70.7% | SW-620 colon -69.3% | MCF7 breast -16.7% | HCT-116 colon -71.2% | HCC-2998 colon -94.5% | KM12 colon -89.5%
inactive: HS 578T breast 18.7%
